Measurements published in PubChem BioAssay AID687001 (Broad Institute, 2013).
Measured potencies and affinities stand elsewhere. The source made the active and inactive calls.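 The calls were made as follows: active = signal-lowering compounds whose fitted half-maximal concentration is at or below twice the top tested dose in every run; inconclusive = runs disagree, flat 30 to 70% inhibition, or poor curve fit; inactive = the rest.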

molecular target: Protein S100-A4 (Homo sapiens) (UniProt P26447); assay: S100A4-myosin IIA binding inhibitor potency, dose response, biochemical, fluorescence polarization, cherry-picked hits (AID 687001); settings: FP, S100A4/TAMRA-myosin IIA peptide binding; series mostly up to 11 µM
Sequence (P26447 whole entry, looked up): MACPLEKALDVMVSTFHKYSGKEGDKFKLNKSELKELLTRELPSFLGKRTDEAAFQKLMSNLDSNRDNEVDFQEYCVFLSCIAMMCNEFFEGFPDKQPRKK

outcome, inactive:
Cc1[nH]c2ccccc2c1CC(=O)Nc1ccc(Nc2cccnc2)c(Br)c1
O=C(NCc1ccccc1)c1cc(C2CCCCN2S(=O)(=O)c2ccccc2)on1 (stereo not drawn)
CCCC(=O)Nc1ccc2c(c1)OC[C@@H](C)N(C(=O)c1cnccn1)C[C@@H](C)[C@H](OC)CN(C)C2=O
CC(NC(=O)c1ccccc1F)c1nnc(SCC(=O)Nc2nnc(C3CC3)s2)n1C (stereo not drawn)
Cc1ccc(CCNC(=O)c2cc(-c3ccncc3)nc3ccc(S(=O)(=O)N4CCOCC4)cc23)cc1
CO[C@H]1CN(C)C(=O)c2cc(NC(C)=O)ccc2OC[C@H](C)N(Cc2ccccn2)C[C@H]1C
O=C(Nc1nnc([C@H]2C[C@H](O)[C@@H](CO)O2)s1)c1cccc(Oc2ccccc2)c1
O=C(c1ccc2c(c1)OCO2)N1CC(=O)N2[C@@H](CO)[C@H](c3ccc(C#Cc4ccccc4)cc3)[C@@H]2C1
CCc1ccc(C(=O)NNC(=O)c2c(CC)noc2C)cc1
C[C@H](CO)N1C[C@H](C)[C@@H](CN(C)Cc2cccc(F)c2)Oc2ncc(C#C[C@@H](C)O)cc2C1=O
Cc1noc(C)c1NC(=O)N[C@@H]1CC[C@H](CCNC(=O)C2CCOCC2)O[C@@H]1CO
COC(=O)[C@@H]1[C@@H](CO)[C@@H]2Cn3c(cccc3=O)[C@@H]2N1CC1CCOCC1
COc1ccc(NC(=O)CN(C)C(=O)C2CC(=O)N(c3ccc4c(c3)OCCO4)C2)cc1 (stereo not drawn)
CC(=O)Nc1ccc(S(=O)(=O)Nc2ccc3c(c2)OCO3)cc1
CN1C(C(=O)Nc2ccc(OC(F)(F)F)cc2)=CC(c2ccco2)=NS1(=O)=O
CC(C)c1ccc(/C=N/n2c(COc3ccccc3)n[nH]c2=S)cc1
C[C@H](CO)N1C[C@H](C)[C@H](CN(C)Cc2ccccc2)Oc2c(NC(=O)CCCCCC(=O)Nc3ccccc3N)cccc2C1=O
COc1ccccc1CN1CCNC(=O)C1CC(=O)NCCCN1CCOCC1 (stereo not drawn)
O=C(N[C@H]1CC[C@@H](CCNS(=O)(=O)Cc2ccccc2)O[C@H]1CO)c1ccccc1F
O=C(Cn1cc(COc2ccc3ccc(=O)oc3c2)nn1)c1ccc(O)cc1
O=C(CSc1ncnc2c1nnn2Cc1ccc(F)cc1)NCC1CCCO1 (stereo not drawn)
COc1ccccc1C(=O)NC(=O)COC(=O)c1ncc(Cl)c(Cl)c1Cl
CN1c2ccc(C#Cc3cccnc3)cc2[C@@H]2[C@@H](CCN2S(=O)(=O)c2ccccc2F)[C@@H]1CO
CN(C)C(CNC(=O)CCc1nc2cc(Cl)ccc2n(Cc2ccccc2)c1=O)c1ccccc1 (stereo not drawn)
C[C@@H]1CCCCO[C@@H](CN(C)Cc2ccc(C(=O)O)cc2)[C@H](C)CN([C@H](C)CO)C(=O)c2cc(NC(=O)CCCN(C)C)ccc2O1
COc1ccc(C#Cc2ccc([C@H]3[C@H]4CN(S(=O)(=O)c5ccccc5)CCCCN4[C@H]3CO)cc2)cc1
CCC1(CC)NC(=O)N(CC(=O)Nc2ccc(C)cc2C)C1=O
COc1c(Br)cc([N+](=O)[O-])c(OC)c1C(=O)NC(=O)Nc1c(Cl)cccc1Cl
S=C(NCCCc1cnc[nH]1)NCCCN(Cc1ccc(Cl)cc1)c1ccc(Br)cn1
COc1ccc(S(=O)(=O)N(C)C[C@H]2Oc3ncc(-c4ccncc4)cc3C(=O)N([C@@H](C)CO)C[C@H]2C)cc1
CN1CCN(C(=O)C[C@@H]2C=C[C@@H](NS(=O)(=O)c3cccc(F)c3)[C@@H](CO)O2)CC1
Cc1ccc(CNS(=O)(=O)c2ccc(C)s2)cc1
O=C1CN(Cc2ccc(F)cc2)C[C@@H]2[C@@H](c3ccc(-c4ccccc4F)cc3)[C@H](CO)N12
CN1CCN(S(=O)(=O)c2cccc(C(=O)NC3CCCC3)c2)CC1
Cn1c(=O)[nH]c2c(nc(-c3ccc(Cl)cc3)n2C)c1=O
COC(=O)c1c(NC(=O)CCN2CCOCC2)sc2c1CCCC2
Cc1ccc(S(=O)(=O)Nc2ccc3c(c2)C(=O)N([C@@H](C)CO)C[C@@H](C)[C@@H](CN(C)CC2CC2)OCCCC[C@@H](C)O3)cc1
COc1ccc(CN(C)C[C@@H]2Oc3ccc(NC(=O)Cc4ccccc4)cc3CC(=O)N([C@@H](C)CO)C[C@H]2C)cc1
